The values that follow come from PubChem BioAssay (NCI).

Several values for one entry are separate records, joined by “and”; a condition that tells them apart may be missing. Equal entries are not always repeated. This is part of a sample that, as a whole, favours compounds with a hit. Of some 83,000 tested, about 20% had one in any assay.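 Negative percent growth values reflect cell death: -40 means 40% of the cells present at the start died, and -100 means all died.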 Activity calls are given as the source filed them. How the source made its calls: active means growth percent below 10; inactive means the rest.

For this assay, the system named is MDA-MB-468 breast. Description: NCI-60 one-dose screen, 48 h (100 = growth as untreated, 0 = no growth, -100 = all killed). The following applies: 10 µM unless noted.
Regarding `CCCCN1C(=O)/C(=c2\sc3n(c2=O)C2C(NN=3)N(CC)C(=O)N2CC)c2cc(Cl)ccc21` (configuration not stated), the growth is 56.2% (inactive).
The figure for `O=C(Cn1cc(CN2CCN(c3ccnc4cc(Cl)ccc34)CC2)nn1)Nc1cccc([N+](=O)[O-])c1` is 92.8% (inactive).
Turning to `COC(=O)[C@]1(CCSC)N[C@H](c2cn(-c3ccccc3)nc2C)[C@@H]2C(=O)N(c3ccccc3)C(=O)[C@@H]21`, the growth is 108% (inactive).
For the compound `CCCCCCCC/C=C\CCCCCCCCOc1ccc(CC(=O)NCC[N+]2(C)CCCC2)cc1`, the growth is 33.5% (inactive).
With `COc1ccc(C2CC(c3cc(OC)c(OC)c(OC)c3)=NN2c2ccc(S(N)(=O)=O)cc2)cc1` (configuration not stated), the growth is 71% (inactive).
With `COc1ccc(C(=O)OC2C(OC3C(O)COC(O[C@H]4C[C@H]5[C@@H]6CC=C7C[C@@H](O)CC[C@]7(C)[C@H]6CC[C@]5(C)[C@H]4[C@H](C)C(=O)CCC(C)C)C3OC(=O)C(C)C)OCC(O)C2O)cc1` (some centres not stated) the figure was -2.45% (active).
With `COc1cc(-c2nc(-c3nc4ccccc4[nH]3)cc3c2[nH]c2ccccc23)cc(OC)c1OC`, the growth is 42.1% (inactive).
For `COc1cc(-c2nc3ccccc3o2)cc(CN2CCCCC2)c1O`, the growth was 67.1% (inactive).
In the case of `N[C@@H](Cc1cn(-c2ccnc3ccccc23)nn1)C(=O)O`, the growth was 108% (inactive).
The figure for `Cn1c(SCC(=O)c2ccc(Br)cc2)nc2ccccc2c1=O` is 89.9% (inactive); for `COc1cc(NCCCCCCCNC(C)C)c2nccc(C)c2c1` it is 9.01% (active) and 13.7% (inactive).
With `C#CCCCCCCC[C@@H]1OC(=O)[C@H]([C@@H](C)CC)NC(=O)[C@@H]([C@@H](C)CC)NC(=O)CC(=O)[C@@H]1C` the figure was 101% (inactive).
Take `CCCCCCCCCCCCNC(=O)N[C@H](C(=O)N[C@H]1/C=C/OCCNC(=O)/C=C/[C@H](C(C)C)NC1=O)C(C)C`: the growth is 15.5% (inactive).
The figure for `CCOC(=O)C1(CC(C)C)CCOC1=O` (configuration not stated) is 99.7% (inactive).
With `N#Cc1cccc(C2C3=C(COC3=O)N(CCO)c3cc4c(cc32)OCO4)c1` (configuration not stated) the figure was 21% (inactive); with `COc1ccc(/C=C(/C(=O)N2CCN(c3ccccc3)CC2)c2cc(OC)c(OC)c(OC)c2)cc1N`, 11.7% (inactive).
The figure for `CCOC(=O)NC(Cc1ccccc1)c1ccccc1` (configuration not stated) is 106% (inactive).
Regarding `O=C1Nc2ccccc2/C1=N/N=C/c1ccsc1`, the growth was 78.3% (inactive).
In the case of `CCc1cccc2c3c(sc12)C(c1ccc(Cl)cc1)C(C#N)=C(/N=C/c1ccc(Cl)cc1)O3` (configuration not stated), the growth is -16.3% (active).
With `Cc1nc2ccccc2c(/C=C/c2ccc(Cl)cc2)c1C(=O)/C=C/c1cccs1` the figure was 79.7% (inactive).
With `COc1cc2nc(Nc3ccc(F)cc3)nc(N)c2cc1OC` the figure was 83.4% (inactive).
With `COc1cc(/C=C/C(=O)c2cc(OC)c(OC)c(OC)c2)ccc1OCc1ccc(F)cc1` the figure was 17.8% (inactive); with `CCCCCO/N=C\c1c2c(O)c3c(O)c(C)c4c(c3c1O)C(=O)C(C)(O/C=C\C(OC)C(C)C(OC(C)=O)C(C)C(O)C(C)C(O)C(C)/C=C\C=C(\C)C(=O)N2)O4` (configuration not stated), 0.538% (active).
Consider `COc1cccc(/C=C2\Oc3cc(OCCCN4CCCC4)ccc3C2=O)c1`, for which the growth was 69.4% (inactive).
With `COc1nc(Nc2cccc(C(F)(F)F)c2)nc(OC)n1` the figure was 112% (inactive); with `CC[C@H](C)[C@H](NC(=O)[C@H](CCCCN)NC(=O)[C@H](CCCCN)NC(=O)[C@@H](NC(=O)[C@@H](NC(=O)[C@@H](N)Cc1cnc[nH]1)[C@@H](C)CC)[C@@H](C)CC)C(=O)N[C@@H](CCCNC(=N)N)C(=O)N[C@H](C(=O)N[C@@H](Cc1c[nH]c2ccccc12)C(=O)N[C@@H](Cc1ccc(O)cc1)C(=O)N[C@@H](CCCNC(=N)N)C(=O)N[C@@H](CCCCN)C(=O)N[C@@H](C)C(=O)N[C@@H](Cc1c[nH]c2ccccc12)C(=O)N[C@@H](Cc1cnc[nH]1)C(=O)N[C@H](C(=O)N[C@@H](CC(C)C)C(=O)NCC(=O)N[C@@H](CCCCN)C(=O)N[C@H](C(N)=O)C(C)C)C(C)C)[C@@H](C)O`, 59.2% (inactive).
Regarding `NC(Cc1c[nH]c2ccccc12)C(=O)O` (configuration not stated), the growth is 110% (inactive) and 112% (inactive).
